The record followed here is PubChem BioAssay AID2314 (National Center for Advancing Translational Sciences (NCATS), 2010).

Structures are written as SMILES. Among all 300,000 compounds or so, about 37,000 (12%) were called active. No stated cut-off is given here; in the data, active means max response mostly above about 13% (no sharp cut-off); inactive means mostly below about 14%. Only a selection was taken, and actives are over-represented in it overall.

The experiment in a line: Cycloheximide Counterscreen for Small Molecule Inhibitors of Shiga Toxin. Further: read at 38.3 µM for the half of the compounds with a filed dose; 0% is about no effect. Particulars: cell reporter, cycloheximide protein synthesis inhibition counterscreen; hits give high values. A general note: Counterscreens check selectivity or assay interference.
Turning to `O=C(/C=C/c1ccccc1[N+](=O)[O-])NCC1CCCO1` (configuration not stated), the max response was 10.2% (inactive).
For `O=C(NCc1cccs1)C1CCN(S(=O)(=O)c2ccc(Cl)cc2)CC1`, the max response is 8.38% (inactive).
In the case of `Cc1ccc(F)cc1NC(=O)c1ccc2c(c1)OCO2`, the max response was 25.6% (active).
To `CCCn1c2ccccc2c2cnn(CC(=O)NCCCN3CCCCC3CC)c(=O)c21` (configuration not stated) belongs -4.88% (inactive).
In the case of `COc1cc(/C=C(\C#N)c2nc3c(s2)CC(C)CC3)ccc1O` (configuration not stated), the max response is 26.5% (active).
Regarding `O=C(Nc1ccncc1)c1ccccc1[N+](=O)[O-]`, the max response is -7.9% (inactive).
`Cc1cccc(NC(=S)NCCc2ccc(F)cc2)c1C`: the max response was 6.6% (inactive).
As for `CS(=O)(=O)c1ccc2nc(NC(=O)C3C4C=CC(C4)C3C(=O)O)sc2c1` (configuration not stated), the max response was 2.94% (inactive).
To `O=C(CS(=O)(=O)c1cn(Cc2ccc(Cl)cc2)c2ccccc12)N1CCOCC1` belongs -4.25% (inactive); to `Cc1cccc(C(=O)Nc2ccc(CC(=O)O)cc2)c1`, -5.6% (inactive); to `CCC(=O)Nc1ccc(S(=O)(=O)Nc2c(NC)c3ccccc3oc2=O)cc1`, 11% (inactive).
For `Cc1ccc(S(=O)(=O)N(C)c2nc3ccccc3n3c(C(C)C)nnc23)cc1`, the max response is 1.55% (inactive).
As to `COc1ccc(/C=C/C(=O)N2CCCC2)cc1OC`, the max response is 5.12% (inactive).
As to `c1ccc(Cc2cc[n+](Cc3ccccc3)cc2)cc1`, the max response was -3.55% (inactive).
Turning to `Cc1ccc(OS(=O)(=O)c2ccc(-c3csc(C)n3)s2)c(C)c1`, the max response is 1.06% (inactive).
Take `COc1ccc(CNC(=O)Cc2ccc(-c3ccccc3)cc2)cc1OC`: the max response was -3.24% (inactive).
For `O=C(CCc1ccccc1)NNc1ccc(F)cc1`, the max response was -0.637% (inactive).
Consider `CCOc1cc(/C=N/NC(=O)c2cc(-c3ccccc3)nc3ccccc23)ccc1O`, for which the max response was 17.7% (active).
To `Cc1ccc(C)c(N2CCN(C(=O)CCc3nc4ccccc4[nH]3)CC2)c1` belongs -4.18% (inactive).
With `COc1cccc(COc2ccc(N(C)S(=O)(=O)c3ccccc3)cc2)c1`, the max response is -0.489% (inactive).
For `CCOC(=O)c1ccc(N/C(=N/S(=O)(=O)c2ccccc2)c2ccccc2)cc1`, the max response was 10.2% (inactive).
Consider `CC(C)c1ccc(NC(=O)[C@@H](NC(=O)N2CC(=O)Nc3ccccc32)C(C)C)cc1`, for which the max response was 1.52% (inactive).
For `N[C@@H](Cc1c[nH]c2ccccc12)c1nnc(SCc2c(F)cccc2Cl)o1`, the max response is -4% (inactive).
Take `C/C(=N\NS(=O)(=O)c1ccc(Cl)cc1)c1ccc(NC(=O)c2ccco2)cc1`: the max response is 34.2% (active).
On to `Cc1ccnc(NS(=O)(=O)c2ccc(NC(=O)c3oc4ccccc4c3C)cc2)n1`, for which the max response was 1.07% (inactive).
As for `Cc1cc2oc(=O)cc(-c3ccccc3)c2c(C)c1-c1ccc(OC(F)(F)F)cc1`, the max response is 17.1% (inactive).
The result for `O=C(NCc1ccccc1Cl)c1csc2c1CCCCC2` reads -0.0989% (inactive); that for `Cc1ccccc1N/N=C/c1ccc(N2CCOCC2)cc1`, 21.1% (active).
On to `O=C(Nc1cccc(F)c1)NC1CCCCCCC1`, for which the max response was 52.8% (active).
The result for `Cc1c(Cl)c([N+](=O)[O-])nn1CCCC(=O)NC(C)c1ccccc1` (configuration not stated) reads 0.248% (inactive).
With `N=c1n(Cc2ccc(Cl)cc2)c2ccccc2n1CC(O)c1ccco1` (configuration not stated), the max response is -4.56% (inactive).
To `O=[N+]([O-])c1cc(Cl)cc(/C=N/NC(=S)Nc2cc(S(=O)(=O)N3CCOCC3)ccc2Cl)c1O` belongs 6.73% (inactive); to `COc1cc(NC(=O)c2cccs2)ccc1NC(=O)c1ccccc1Cl`, 28.9% (active).
The result for `COCCCNC(=O)/C(C#N)=C/c1c(N2CCCCCC2)nc2ccccn2c1=O` reads 5.95% (inactive).
For `COc1ccc(C(=O)OCC(=O)Nc2cccc(C(C)=O)c2)cc1OC`, the max response was 9.48% (inactive).
To `Cc1ccc(S(=O)(=O)N2CCN=C2SCc2c(F)cccc2Cl)cc1` belongs 0.957% (inactive).
Regarding `CCCC(=O)Nc1ccc2c(c1)nc1n2CCSC1`, the max response is 24.1% (active).
On to `COc1ccc(S(=O)(=O)NC(C)c2ccccc2)cc1C(=O)N1CCCCC1` (configuration not stated), for which the max response was 8.07% (inactive).
Turning to `c1ccc(Nc2nc(-c3ccncc3)cs2)nc1`, the max response was 36.4% (active).
Regarding `Cc1cccnc1CC(C)NC(=O)c1cc(COc2cncc(Cl)c2)on1` (configuration not stated), the max response was 32.7% (active).
To `COc1ccccc1NC(=O)/C=C/C(N)=O` belongs 9.83% (inactive); to `Cn1c(C(=O)OC(C(=O)NC2CCCCC2)c2ccccn2)cc2sccc21` (configuration not stated), -2.24% (inactive); to `Cc1ccc(CC2CC(=O)N(c3ccc4c(c3)OCCO4)C2=O)cc1` (configuration not stated), 21.2% (inactive).
The result for `CCCCCCC12CCC(C(=O)O)(CC1)CC2` reads -3.19% (inactive); that for `CCc1ccccc1N(CC(=O)NCC1CCCO1)C(=O)CCC(=O)Nc1nccs1` (configuration not stated), -4.73% (inactive).
With `Cc1ccc(C(=O)Cc2nnc(C)s2)cc1`, the max response is 43.7% (active).
Consider `COc1cccc(-n2nc(C(=O)N3CCN(Cc4ccccc4)CC3)c3ccccc3c2=O)c1`, for which the max response is 1.57% (inactive).
For the compound `CCOC(=O)C1(CCOC)CCN(Cc2ccc(C(=O)OC)cc2)CC1`, the max response is 19.1% (active).
`Cc1ccc(SCc2c(C(=O)N/N=C/C3CC=CCC3)nnn2-c2nonc2N)cc1` (configuration not stated): the max response was -2.54% (inactive).
On to `CCN(CC)S(=O)(=O)c1ccc(C)c(NC(=O)COc2ccc(Br)cc2Cl)c1`, for which the max response was -3.99% (inactive).
As for `CSc1cccc(NC(=O)CN2C(=O)COc3ccc(S(=O)(=O)N4CCOCC4)cc32)c1`, the max response was -0.43% (inactive).
`O=C(NNC(=O)C(O)c1ccccc1)NC1CCCCC1` (configuration not stated): the max response was -2.85% (inactive).
For the compound `CCN1N=C(c2ccccc2)CCC1=O`, the max response was -2.27% (inactive).
The result for `O=C1C(=O)N(CCCN2CCOCC2)C(c2ccc([N+](=O)[O-])cc2)/C1=C(\O)c1ccc2c(c1)OCCO2` (configuration not stated) reads 13.6% (inactive); that for `CCOc1ccc(NC(=O)CN(C)CC(=O)Nc2cccc(Cl)c2C)cc1OCC`, -1.94% (inactive).
On to `CCn1c(SCC(=O)NC2=NCCS2)nnc1C(C)NC(=O)c1ccccc1F` (configuration not stated), for which the max response was -2.33% (inactive).
The result for `CC1(C)OC(=O)N2CCc3ccccc3C21C` (configuration not stated) reads -1.95% (inactive); that for `CCOc1ccc(C(=O)Nc2ccncc2)cc1`, 23.7% (active).
Turning to `CCOC(=O)Cc1csc(NC(=O)CSc2nc(C)cc(=O)[nH]2)n1`, the max response was -1.4% (inactive).
The result for `CCN(CC)C(=O)c1ccc(NC(=O)c2sccc2-c2ccccc2)cc1` reads 0.344% (inactive).
As to `Cn1c(=NC(=O)CSCC(=O)N2CCCCC2)sc2ccccc21`, the max response was 2.51% (inactive).
Take `Cc1ccc(CSc2nc(-c3ccccc3)c(C#N)c(=O)[nH]2)cc1`: the max response was -11.1% (inactive).
With `O=C(O)c1ccc(-n2nc(-c3ccccc3)c3ccccc3c2=O)cc1`, the max response is 15% (inactive).
For the compound `OC(CNCc1ccc(Cl)c(Cl)c1)c1ccccc1` (configuration not stated), the max response was 9.74% (inactive).
As to `O=C(N/C(=C\c1ccc([N+](=O)[O-])cc1)C(=O)N1CCOCC1)c1cccc(Br)c1`, the max response is 0.841% (inactive).
The result for `COC(=O)c1sc(N2CCN(Cc3ccccc3)CC2)nc1N` reads -1.52% (inactive); that for `CCCc1ccc(OCC(O)CN2CCN(CCO)CC2)cc1` (configuration not stated), -1.67% (inactive); that for `CCOC(=O)NNc1cc(C(F)(F)F)ccn1`, -0.89% (inactive).
Consider `Cc1cn(C2OC[C@@H](O)[C@@H]2CO)c(=O)[nH]c1=O` (some centres not stated), for which the max response is -1.7% (inactive).
As for `Cc1ccc(CNC(=O)c2c(-c3ccccc3)noc2C)cc1`, the max response was -2.32% (inactive).
As for `Clc1cccc(N=C2NN=C(c3ccc4c(c3)OCCO4)CS2)c1`, the max response is 74.7% (active).
For `O=C1NC(=O)C2C1C(c1ccc([N+](=O)[O-])cc1)=NN2Cc1ccccc1` (configuration not stated), the max response was -2.84% (inactive).
As for `CCCCC[C@H]1CN(C2CCCCC2)C(=O)[C@@H]1CC(=O)NCc1ccc(OC)cc1`, the max response was -1.9% (inactive).
Take `CCc1cc2c(NC(Cc3ccccc3)C(=O)O)ncnc2s1` (configuration not stated): the max response was 1.45% (inactive).
As to `CN(C)CCCSc1ccccc1NC(=O)/C=C/c1ccccc1`, the max response is 5.31% (inactive).
Turning to `CC(C)[C@H](NC(=O)N1CCn2c1nc1ccccc12)C(=O)NCc1ccc2c(c1)OCO2`, the max response is 7.58% (inactive).
For the compound `CCNC(=O)N1CCCC(C(=O)c2ccc(-c3ccccc3)cc2)C1` (configuration not stated), the max response is 35% (active).
For `CN(CCO)c1ccc(/C=N/Nc2nncc3ccccc23)cc1`, the max response was 26.2% (active).
As to `CCOC(=O)C(=Cc1ccccc1OC)C(=O)OCC`, the max response is 2.29% (inactive).
In the case of `COc1ccc(N(CC(=O)N2CCCCCC2)S(=O)(=O)c2ccccc2)cc1`, the max response was 4.89% (inactive).
Consider `C=CCNC(=O)/C=C/c1ccc(C(C)C)cc1`, for which the max response was 57.7% (active).
With `COc1ccc(C2CC(c3cccs3)=NN2c2nc(C)c(C(C)=O)s2)cc1OC` (configuration not stated), the max response was 14% (inactive).
`Cc1cccc(NC(=O)c2ccc(COc3ccccc3[N+](=O)[O-])o2)n1`: the max response is 9.42% (inactive).
To `CCOC(=O)/C=C/C(=O)OCC(=O)NC(c1ccccc1)c1ccccc1` belongs 19.8% (active).
Consider `COc1ccc(S(=O)(=O)N2CCCC(C(=O)NCCCn3ccnc3)C2)cc1OC` (configuration not stated), for which the max response is -5.51% (inactive).
Regarding `Cn1c(=O)[nH]c(=O)c2c1[nH]c(=S)n2Cc1ccccc1`, the max response was -6.84% (inactive).
With `Cc1ccc(-n2c(C)cc(C(=O)CN3C(=O)C(=O)N(C4CCCC4)C3=O)c2C)cc1`, the max response was -1.52% (inactive).
To `CCN(CC)CCN1C(=O)C(=O)/C(=C(/O)c2ccc(OC)c(OC)c2)C1c1ccccn1` (configuration not stated) belongs 17.9% (active); to `COc1ccccc1N1CCN(C(=O)C(=O)N/N=C/c2ccccc2F)CC1`, -0.733% (inactive).
As for `CC(C)(C)C(=O)N(Cc1ccccc1)c1ccccn1`, the max response was 0.801% (inactive).
Regarding `COc1ccc(CCNc2ncnc3c2nnn3Cc2ccccc2)cc1`, the max response was -1.82% (inactive).
Take `FC(F)(F)c1ccnc(Oc2ccc(C3=NCCS3)cc2)c1`: the max response is 42.3% (active).
Turning to `Cc1cn(C2C=CC(CO)O2)c(=O)[nH]c1=O` (configuration not stated), the max response was -1.84% (inactive).
On to `CC(C)COC(=O)n1c(=O)oc2ccc(S(=O)(=O)N3CCCCC3)cc21`, for which the max response was -3.35% (inactive).
To `CCC(=O)N1c2ccc(S(=O)(=O)CCC(=O)N3CCN(c4ccccc4)CC3)cc2CC1C` (configuration not stated) belongs -1.91% (inactive).
In the case of `COc1cc(/C=N/n2c(C)n[nH]c2=S)ccc1OCc1ccccc1`, the max response is 25.8% (active).
As to `S=C(c1ccc(-c2ccccc2)o1)N1CCCCC1`, the max response is 38.1% (active).
